Screens from PubChem BioAssay.
tim23-1 inh: growth inhibitors of tim23-1 mutant yeast, primary screen, luminescence, uHTS; S. cerevisiae tim23-1 growth, BacTiter-Glo luminescence, 24 h; inhibition, % at 20 µM; 330,000 tested, 1.3% active; AID 463212, 2010;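 active = growth inhibition of the mutant yeast at or above 50%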;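 also: temperature-sensitive mutant grown at 25 °C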
TIM10 inh: growth inhibitors of isogenic TIM10 control yeast, primary screen, counter-screen for tim10-1 yeast inhibitor project, luminescence, uHTS; S. cerevisiae TIM10 strain growth, BacTiter-Glo luminescence, 24 h; inhibition, % at 10 µM; 330,000 tested, 1.4% active; AID 463195, 2010;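 active = inhibition of 40% or more at the single tested concentration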;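 also: wild-type TIM10 isogenic control strain grown at permissive 25 °C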
NALP1 yeast inh: NALP1 inflammasome inhibitors in reconstituted yeast, colorimetric, S. cerevisiae, triplicate retest; S. cerevisiae NALP1/ASC/caspase-1 growth, X-gal OD620, 72 h; inhibition, % at 10 µM; 280,000 tested, 0.61% active; in the data active = inhibition mostly above about 24%, no sharp cut-off; inactive = mostly below about 32%
tim10-1 inh: growth inhibitors of tim10-1 mutant yeast, primary screen, luminescence, uHTS. AID 463190, 2010. 330,000 tested, 2.2% active. S. cerevisiae tim10-1 ts strain growth, BacTiter-Glo, 24 h. inhibition, % at 20 µM;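 active = inhibition of at least 40%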;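 also: mutant grown at 25 °C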
NALP3 yeast inh: NALP3 inflammasome inhibitors in reconstituted yeast, primary screen, luminescence, uHTS | Yeast reconstituted NLRP3/ASC/caspase-1, beta-gal luminescence, 24 h | inhibition, % at 10 µM | 330,000 tested, 0.39% active | AID 2825, 2010;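 active = inhibition of 50% or more; inactive = inhibition below 50%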
tim10-1 conf: growth inhibitors of tim10-1 mutant yeast, confirmation, single concentration, luminescence, S. cerevisiae | shares compounds with tim10-1 inh | S. cerevisiae tim10-1 ts strain growth, BacTiter-Glo, 24 h | inhibition, % at 20 µM | 7,400 tested, 56% active | AID 463213, 2010;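 active = inhibition of yeast growth at or above a set limit in either of two repeat tests at 20 µM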;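 also: tim10-1 mutant grown at permissive 25 °C to find synthetic lethal compounds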
Large screens that a line does not name were inactive (follow-up assays come after a bar, where shown). In the library only some 4% were active in any assay of this set; here they are far more common.

COc1ccccc1-c1cc2ccccc2[nH]1	tim10-1 inh 51 | tim10-1 conf 33
CCN(CC)S(=O)(=O)c1ccc2[nH]cc(C(=O)NCCCN3CCCCC3)c(=O)c2c1	none
Cc1ccc(C(=O)Oc2ccc(Cl)c3cccnc23)cc1[N+](=O)[O-]	tim10-1 inh 41 | tim10-1 conf inactive
O/N=C/c1ccc(OCc2ccccc2F)c(Cl)c1	tim10-1 inh 41 | tim10-1 conf inactive
N#C/C(=C\c1ccc(O)cc1)C(=O)N1CCCC1	none
Cc1ccc(NC(=O)c2sc(N)nc2-c2ccccc2)cc1C	tim10-1 inh 49 | tim10-1 conf 37
CCOc1ccc2nc(SC3CC(=O)N(c4cccc(OC)c4)C3=O)sc2c1 (stereo not given)	tim10-1 inh 42.4 | tim10-1 conf 37.0
O=[N+]([O-])c1cc(/C=N/NC(=S)Nc2ccccc2Cl)ccc1Cl	tim10-1 inh 46 | tim10-1 conf inactive
O=C(Nc1ccccc1Cl)OC1CCCCC1	none
Cc1ccc(S(=O)(=O)Nc2c(C)ccc3nsnc23)cc1	tim10-1 inh 42 | tim10-1 conf inactive
O=C(C1CCC1)N1CCCc2cc(S(=O)(=O)N3CCN(c4ccccc4)CC3)ccc21	tim10-1 inh 46 | tim10-1 conf 35
C/C(=N\NC(=S)Nc1ccc(C)cc1)c1cccc(N)c1	tim10-1 inh 41.7 | tim10-1 conf inactive
CC(C)(C)Cc1nc2ccccc2n1CCc1ccccc1	tim10-1 inh 41 | tim10-1 conf inactive
CC[C@@H]1CC=C[C@H]2[C@H]1C(=O)N(Cc1ccccc1)[C@H]2c1ccoc1	tim10-1 inh 77 (no result: NALP1 yeast inh) | tim10-1 conf 73
CCOC(=O)C1=NNC2(c3ccc(C)cc3)C(=O)N(c3ccc(Cl)cc3)C(=O)C12 (stereo not given)	none
Cc1ccc(N(C)S(=O)(=O)c2cccc(C(=O)NCC(c3cccs3)N3CCOCC3)c2)cc1 (stereo not given)	none (no result: NALP1 yeast inh)
CC(=O)c1ccc(Sc2nnnn2-c2ccccc2)c([N+](=O)[O-])c1	tim10-1 inh 46 | tim10-1 conf inactive
COc1ccc(-c2nnc3sc(-c4ccccn4)nn23)cc1	tim10-1 inh 44 | tim10-1 conf inactive
Clc1ccc2c(c1)-c1nnc(Br)n1-c1ccccc1S2	tim10-1 inh 48 | tim10-1 conf inactive
Cc1cccn2c(=O)c3cc(S(=O)(=O)c4ccc(Br)cc4)c(=N)n(C4CCCC4)c3nc12	tim10-1 inh 41 | tim10-1 conf inactive
CC1=NN(c2nc(-c3ccc(Cl)cc3)cs2)C(=O)C1	tim10-1 inh 63 | tim10-1 conf 29
Cc1cc(Br)cc(C=Nc2ccc(N3CCOCC3)cc2)c1O	none (no result: NALP1 yeast inh)
O=S(=O)(NCCSCc1ccc(Cl)cc1Cl)c1ccc2c(c1)OCCO2	tim10-1 inh 45 | tim10-1 conf 34
COc1ccc(/C=N/NC(=O)c2cnccn2)c(OC)c1OC	none
Cn1cc(Cl)c(C(=O)Nc2nc3ccccc3s2)n1	tim10-1 inh 44 | tim10-1 conf inactive
Cc1cccc(Oc2ccc(S(=O)(=O)N3CCCCC3)cc2N)c1	none
CN1CCN(S(=O)(=O)c2cccc(C(=O)NCCOc3ccccc3F)c2)CC1	none
Cc1ccc(C2CC2C(=O)NNC(=S)Nc2cccc(Cl)c2)cc1 (stereo not given)	none
Cc1nc(CCNC(=O)CC2C(=O)NCCN2CC(C)C)nc2c1CCC2 (stereo not given)	none
O=C1C(Cl)=C(Nc2ccccc2)C(=O)c2ccccc21	none (no result: tim23-1 inh, TIM10 inh, tim10-1 inh, NALP3 yeast inh)
O=C(c1c(F)cccc1F)N1CCCC(c2nc(-c3ccc(F)cc3)no2)C1 (stereo not given)	none
O=C(O)c1ccc(Cl)c2c1C1C=CCC1C(c1ccccn1)N2 (stereo not given)	tim10-1 inh 43 | tim10-1 conf inactive
COc1ccc(OCC(O)CNC(C)c2ccccc2)cc1 (stereo not given)	tim10-1 inh 42 | tim10-1 conf inactive
O=C(NCCc1csc(-c2ccc(Cl)cc2)n1)c1ccco1	tim10-1 inh 43 | tim10-1 conf inactive
O=C(O)CCCc1ccc2ccc3cccc4ccc1c2c34	tim10-1 inh 43.4 | tim10-1 conf inactive
Cc1cnc(C(=O)OCc2nc3ccsc3c(=O)[nH]2)cn1	none (no result: NALP1 yeast inh)
Cc1nc([N+](=O)[O-])c(C(=O)OCc2cccc(Br)c2)n1C	tim10-1 inh 43 | tim10-1 conf 33
O=C(Nc1cccc(-c2cccc(F)c2)c1)C1CCN(C2CCOCC2)CC1	tim10-1 inh 43 | tim10-1 conf inactive
CN1CCN(C(=O)C2CC(=O)N(c3ccc(Cl)cc3)C2)CC1 (stereo not given)	none
CC1CN(C(=O)Nc2ccc3snnc3c2)c2ccccc21 (stereo not given)	tim10-1 inh 48 | tim10-1 conf inactive
NC(=O)CNC(=O)[C@@H]1CC2(CC(c3ccc(Cl)cc3)=NO2)CN1C(=O)c1ccccc1 (stereo not given in full)	none
Cn1nnc(NC(=S)NC(=O)c2cccc3c(Br)cccc23)n1	tim10-1 inh 51 | tim10-1 conf inactive
COc1ccc(CCNC(=O)CSc2nc(=O)n3cc(C)ccc3n2)cc1OC	none (no result: NALP1 yeast inh)
O=C(CN1C(=O)CSc2ccc(S(=O)(=O)N3CCOCC3)cc21)NCCCN1CCc2ccccc2C1	none
Cc1ccc(C(C)(C)C)cc1S(=O)(=O)Nc1nc2ccccc2nc1Cl	tim10-1 inh 41 | tim10-1 conf 40
COc1ccc(F)cc1C(=O)C1CCCN(C(=O)c2ccccc2N(C)C)C1 (stereo not given)	none
Oc1ccccc1-c1cc(-c2ccco2)[nH]n1	none
O=C1S/C(=C/c2ccc(N3CCOCC3)o2)C(=O)N1Cc1ccc(F)cc1	tim10-1 inh 42 | tim10-1 conf 50
O=C(c1ccco1)N1CCN(c2ccc(F)cc2)CC1	none
COc1cc(-c2n[nH]c(=S)n2/N=C/c2cccn2C)cc(OC)c1OC	none (no result: NALP1 yeast inh)
Cn1c(=O)c(C(=O)COC(=O)c2cc(-c3ccco3)nc3ccccc23)c(N)n(CC2CC2)c1=O	none
O=C(Nc1ccccc1Br)C1CC(=O)N(c2ccc3c4c(cccc24)CC3)C1 (stereo not given)	tim10-1 inh 41 | tim10-1 conf 33
O=[N+]([O-])c1ccc(Cn2cc(-c3cccc(C(F)(F)F)c3)nn2)cc1	tim10-1 inh 47 | tim10-1 conf 32
O=S(=O)(NCCCNS(=O)(=O)c1c(F)cccc1F)c1ccc2c(c1)OCCO2	none (no result: NALP1 yeast inh)
COc1ccc(S(=O)(=O)Oc2ccccc2C(=S)N2CCOCC2)cc1	none
CC(=O)c1cccc(NC(=S)NC(=O)c2cncc(Br)c2)c1	none
